In the library only some 1.3% were active in any assay of this set; here they are far more common.
NR5A2 inv ag – inverse agonists of human LRH-1 (NR5A2) | O00482 | HEK293T StAR-luciferase reporter, LRH-1 transfected, 24 h | inhibition, % at 3.6 µM | hit rate 0.13% among 360,000 | AID 602396;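 active = inhibition above the mean inhibition of all tested compounds plus 3 SD, cut at about 73% in these data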
NCOA2 inhibitor – inhibits human steroid receptor coactivator 2; Q15596; HEK293 GAL4-SRC2 luciferase reporter, luminescence; inhibition, % at 9 µM; hit rate 0.17% among 370,000; AID 651957;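 active = inhibition above the mean inhibition of all tested compounds plus 3 SD, set per campaign, cut at about 52% in these data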
Gli-Sufu block – antagonists of Gli-Sufu signaling; inhibition, % at 5 µM; hit rate 0.74% among 340,000; Sufu-KO-LIGHT fibroblasts, Gli luciferase reporter luminescence;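 active = inhibition above about 55%, limit read from the data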
SRC3 inh – human NCOA3 inhibition | Q9Y6Q9 | HEK293 GAL4-SRC3 luciferase reporter, luminescence | inhibition, % at 3.6 µM | hit rate 0.17% among 360,000 | AID 588352;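 active = inhibition above a per-campaign cutoff, the mean of all compounds plus 3 SD, cut at about 60% in these data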;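 also: higher means less SRC3-driven luciferase light from the GAL4 reporter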
NR2F2 inh – NR2F2 (human) inhibition, primary screen. P24468. HEK293T NGFI-A luciferase reporter, luminescence. inhibition, % at 8.6 µM. hit rate 0.7% among 370,000. AID 686940;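 active = inhibition above a per-plate cutoff, mean inhibition of test wells between control levels plus 3 SD, cut at about 38% in these data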;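 also: cells cotransfected with COUP-TFII expression vector driving the NGFI-A reporter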
Target sequence (P24468 whole entry, looked up): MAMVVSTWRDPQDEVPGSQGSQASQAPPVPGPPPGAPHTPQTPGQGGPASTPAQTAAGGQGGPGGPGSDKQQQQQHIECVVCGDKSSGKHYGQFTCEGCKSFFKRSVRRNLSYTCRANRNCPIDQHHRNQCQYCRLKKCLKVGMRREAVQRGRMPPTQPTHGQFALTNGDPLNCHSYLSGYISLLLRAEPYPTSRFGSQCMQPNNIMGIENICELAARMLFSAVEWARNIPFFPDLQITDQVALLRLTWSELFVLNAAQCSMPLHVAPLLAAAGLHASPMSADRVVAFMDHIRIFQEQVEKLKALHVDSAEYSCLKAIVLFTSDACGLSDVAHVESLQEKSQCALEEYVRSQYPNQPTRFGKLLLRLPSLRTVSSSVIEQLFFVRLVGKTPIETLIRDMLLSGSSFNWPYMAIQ
NCOA1 inh – human NCOA1 inhibition | Q15788 | HEK293 GAL4-SRC1 luciferase reporter, luminescence | inhibition, % at 3.6 µM | hit rate 0.12% among 360,000;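 active = inhibition above the campaign mean plus 3 SD, with each screening campaign given its own cutoff, cut at about 60% in these data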
Gli antag conf – confirmation of Gli-SUFU pathway antagonists. shares compounds with Gli-Sufu block. hit rate 40% among 2,500. inhibition, % at 5 µM. Sufu-KO-LIGHT cells, Gli luciferase reporter, luminescence;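 active = mean inhibition at 5 µM reaching about 45%, limit read from the data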
SufuKO cytotox – cytotoxicity counter-screen for Gli-SUFU antagonists; cytotoxicity, % at 5 µM; hit rate 32% among 2,500; shares compounds with Gli-Sufu block; AID 651994; Sufu-KO-LIGHT cells cytotoxicity, ATP luminescence;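 active = mean cytotoxicity at 5 µM above about 25%, limit read from the data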;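 also: cells exposed to compound overnight for roughly 16 to 18 hours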
Wnt3a counter – counter-screen for Gli-SUFU antagonists: Wnt3a reporter inhibition; shares compounds with Gli-Sufu block; inhibition, % at 6.25 µM; hit rate 20% among 2,500; Wnt-LIGHT cells, Wnt3a-driven luciferase reporter, luminescence;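 active = mean inhibition above about 25%, limit read from the data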
Each line names hits and unclear results; the compound was inactive in the other large screens (follow-up assays come after a bar, where shown).

Cc1onc(-c2ccccc2)c1-c1nnc(-c2ccccc2C(F)(F)F)o1	none
CCC(=O)NC(c1ccc(C)cc1)c1cc(Cl)c2cccnc2c1O (centres undefined)	none (no result: NCOA2 inhibitor, NR2F2 inh)
Cc1cc(N2CCN(S(=O)(=O)c3ccc(Br)cc3)CC2)n2ncnc2n1	none
CC(=O)OC1CC2C(C)(C)C(=O)C=CC2(C)C2CCC3(C)C(c4ccoc4)OC(=O)C4OC43C12C (centres undefined)	none (no result: Gli-Sufu block)
Clc1ccc(-c2c[n+](Cc3ccc(Cl)cc3Cl)c3n2CCCCC3)cc1	Gli-Sufu block 66 | Gli antag conf 75 | SufuKO cytotox 30 | Wnt3a counter inactive
CCc1c(C)nc2c(Br)cccc2c1SCCC#N	none
COc1cc(OC)c(OC)cc1/C=N/n1c(COc2ccccc2)n[nH]c1=S	Gli-Sufu block 57 | Gli antag conf inactive | SufuKO cytotox inactive | Wnt3a counter inactive
O=C(CCc1ccccc1)N[C@H]1[C@H](OC(=O)c2ccc3ccccc3n2)CCC[C@@]12C(=O)N(Cc1ccccc1)c1ccccc12	none (no result: NR5A2 inv ag, Gli-Sufu block, SRC3 inh, NCOA1 inh)
CC(=O)c1cnc(Nc2ccccc2)s1	Gli-Sufu block 57 | Gli antag conf inactive | SufuKO cytotox inactive | Wnt3a counter inactive
CCCCC(=O)NC(c1ccc(Cl)cc1)c1ccc2cccnc2c1O (centres undefined)	NR5A2 inv ag 84, Gli-Sufu block 89 | Gli antag conf 88 | SufuKO cytotox 37 | Wnt3a counter 88
COCCn1c(C)cc(C(=O)CSc2nc3ccccc3o2)c1C	none
COc1ccc(C(=O)C(c2ccccc2)N2CCOCC2)cc1 (centres undefined)	none
CCc1c(C)nc2ncnn2c1N1CCN(S(=O)(=O)c2ccc(OC)cc2)CC1	Gli-Sufu block 60 | Gli antag conf 47 | SufuKO cytotox 26 | Wnt3a counter inactive
COc1ccccc1NC(=O)COc1ccc2c(c1)OCO2	Gli-Sufu block 59 | Gli antag conf inactive | SufuKO cytotox inactive | Wnt3a counter inactive
CN(C)c1ccc(/C=C/c2cccc[n+]2[O-])cc1	none
CC1=C(/C=C/C(C)=C/C=C/C(C)=C\C(=O)O)C(C)(C)CCC1	none (no result: NCOA2 inhibitor)
CCn1c(-c2ccsc2)nc2c1c(=O)[nH]c(=O)n2Cc1ccccc1	Gli-Sufu block 62 | Gli antag conf inactive | SufuKO cytotox inactive | Wnt3a counter inactive
CC[C@]12c3[nH]c4cc(CCC(=O)N(C)C)ccc4c3CCN1C(=O)[C@@H](CC(=O)NC/C=C(\C)CCC=C(C)C)C[C@@H]2C(=O)N1CCN(C(=O)c2ccco2)CC1	Gli-Sufu block 79 (no result: NCOA2 inhibitor, NR2F2 inh) | Gli antag conf 77 | SufuKO cytotox 30 | Wnt3a counter 31
O=C1/C(=C\c2ccccc2)CCC/C1=C/c1ccccc1	none
CCC(C)Nc1nc(C)nc2c1nnn2Cc1ccccc1 (centres undefined)	none (no result: NR5A2 inv ag, Gli-Sufu block, SRC3 inh, NCOA1 inh)
CC(C)(C)OC(=O)NCCCCCc1cn(CC(=O)NCCCCCCCCCCC(=O)N2CCN(C(=O)OC(C)(C)C)CC2)nn1	Gli-Sufu block 56 | Gli antag conf 62 | SufuKO cytotox 26 | Wnt3a counter inactive
Cc1cc(/C=N/n2cnnc2)c(C)n1-c1ccc(OCc2ccc(Cl)cc2Cl)cc1	Gli-Sufu block 82 (no result: NCOA2 inhibitor, NR2F2 inh) | Gli antag conf 82 | SufuKO cytotox 35 | Wnt3a counter 68
Fc1ccc(-n2cc(-c3ccccc3)[n+]3c2SCC3)cc1	none
O=[N+]([O-])c1ccc(COc2ccccc2CO)cc1	none (no result: NR5A2 inv ag, Gli-Sufu block, SRC3 inh, NCOA1 inh)
CCN(CC)Cc1cc2ccccc2c2c1COC2	Gli-Sufu block 94 | Gli antag conf inactive | SufuKO cytotox inactive | Wnt3a counter inactive
Cc1cc(/C=N/n2cnnc2)c(C)n1-c1ccc(OCc2ccc(F)cc2)cc1	Gli-Sufu block 74 | Gli antag conf 74 | SufuKO cytotox 28 | Wnt3a counter inactive
O=C1N/C(=C\c2ccc(O)cc2)C(O)=C1C=NCc1ccccc1	Gli-Sufu block 71 | Gli antag conf 47 | SufuKO cytotox inactive | Wnt3a counter inactive
